This is part of a sample that, as a whole, favours compounds with a hit. Of some 83,000 tested, about 20% had one in any assay.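 Treatment: one concentration, 48 hours, 96-well format. Scoring: percent growth, with anything below 10 considered active.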 Values without a mark were called inactive. The source made the active and inactive calls.
Tested on: MDA-MB-468 breast
Assay: NCI-60 one-dose screen, 48 h (100 = growth as untreated, 0 = no growth, -100 = all killed)
Conditions: 10 µM unless noted

Row | Compound | growth
1 | CC1(C)CC[C@]23CC[C@]4(C)[C@H](CC[C@@H]5[C@@]6(C)C/C(=C/c7ccncc7)C(=O)C(C)(C)[C@@H]6CC[C@]54C)[C@H]2[C@H]1OC3 | 91.1%
2 | COc1ccc(-c2cc(-c3cccnc3)nc3sc4c(=O)n(-c5ccc(C)cc5)nnc4c23)cc1OC | 88%
3 | COc1cc(/C=C/C(=O)CC(=O)/C=C/c2cc(Br)c(OC)c(OC)c2)cc(Br)c1OC | 97.2%
4 | CCCCCC/C=N/Nc1ccc([N+](=O)[O-])cn1 | 108%
5 | CCN1CCN(c2cc(C(=O)Nc3cccc(Nc4ccc5c(OC)cccc5n4)c3)cc(C(F)(F)F)c2)CC1 | 23.8%
6 | COc1cc(C(=O)c2cc(C)c3[nH]c4ccc(O)cc4c3c2C)cc(OC)c1OC | -22.7% (active)
7 | Oc1[nH]c2ccccc2c1/C=c1/cc2c(c(-c3ccc(F)cc3)n1)=Nc1ccccc1-2 | -60.8% (active)
8 | C=CCN1C(=O)/C(=C/C(=O)OC)S/C1=N\NC(=O)c1cc2ccc1/C=C\c1ccc(cc1)/C=C\2 | 76.3%
9 | C=C1C(=O)O[C@H]2[C@H]1CC/C(COC(=O)OCCCCCOC(=O)OC/C1=C/CC[C@@]3(C)O[C@H]3[C@H]3OC(=O)C(=C)[C@@H]3CC1)=C\CC[C@@]1(C)O[C@@H]21 | -38.5% (active)
10 | COc1cccc(-c2nn(-c3ccccc3)cc2-c2ccnc(-c3cccnc3)c2)c1 | 80.4%
11 | COc1ccc(-c2nn(-c3cccc(NC(=O)Nc4ccc(Cl)c(C(F)(F)F)c4)c3)cc2-c2ccncc2)cc1Cl | 23.1%
